Results published in the supplement of paper PMC12669032.

Legend:
Test in all cases: growth AUC relative to DMSO control (median of replicates) (fraction); higher = more growth (less inhibition), active = hit call of the paper
Details in all cases: 20 µM; 24 h;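 active = AUC reduced over 20% with Padj below 0.05 in at least 2 of 3 replicates; inactive = otherwise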
Coprococcus comes = test system: Coprococcus comes
Summary of the method: (§1)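 In round-bottom 96-well plates sealed with pierced gas-permeable seals, gut bacterial monocultures in mGAM were grown anaerobically at 37 °C from OD600 0.05 with 20 µM compound (1% DMSO). OD600 readings were taken hourly for 24 h, and the minimum OD was set to 0. Area under the growth curve was then normalised to the plate median of solvent-only wells, or to row and column medians on the industrial chemical plate. The value given is the median of three biological replicates grown on separate days.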

Escherichia coli ED1a = test system: Escherichia coli ED1a
Summary of the method: as §1

Escherichia coli IAI1 = test system: Escherichia coli IAI1
Summary of the method: as §1

Eubacterium rectale = test system: Eubacterium rectale
Summary of the method: as §1

[1] = test system: Fusobacterium nucleatum subsp. animalis
Summary of the method: as §1

Lactobacillus gasseri = test system: Lactobacillus gasseri
Summary of the method: as §1

Lactobacillus paracasei = test system: Lactobacillus paracasei
Summary of the method: as §1

Odoribacter splanchnicus = test system: Odoribacter splanchnicus
Summary of the method: as §1

[2] = test system: Parabacteroides distasonis
Summary of the method: as §1

Parabacteroides merdae = test system: Parabacteroides merdae
Summary of the method: as §1

Measured: growth AUC

CC(C)Nc1nc(N)nc(Cl)n1
inactive: Coprococcus comes 1.01 | Escherichia coli ED1a 1.01 | Escherichia coli IAI1 1.05 | Eubacterium rectale 1.01 | [1] 1.05 | Lactobacillus gasseri 0.98 | Lactobacillus paracasei 0.96 | Odoribacter splanchnicus 1.06 | [2] 1.06 | Parabacteroides merdae 1.04

CCc1ccc(C(c2ccc(CC)cc2)C(Cl)Cl)cc1
inactive: Coprococcus comes 1.04 | Escherichia coli ED1a 1.02 | Escherichia coli IAI1 1.01 | Eubacterium rectale 0.935 | [1] 0.939 | Lactobacillus gasseri 0.938 | Lactobacillus paracasei 0.996 | Odoribacter splanchnicus 1 | [2] 0.976 | Parabacteroides merdae 0.882

CCOC(=O)[C@@H](C)Oc1ccc(Oc2cnc3cc(Cl)ccc3n2)cc1
inactive: Coprococcus comes 0.983 | Escherichia coli ED1a 0.997 | Escherichia coli IAI1 1.01 | Eubacterium rectale 1.01 | [1] 0.992 | Lactobacillus gasseri 1.03 | Lactobacillus paracasei 0.917 | Odoribacter splanchnicus 0.984 | [2] 1.02 | Parabacteroides merdae 0.99

O=C(O)c1cccc2nnsc12
inactive: Coprococcus comes 0.996 | Escherichia coli ED1a 0.989 | Escherichia coli IAI1 0.991 | Eubacterium rectale 1.01 | [1] 0.982 | Lactobacillus gasseri 0.936 | Lactobacillus paracasei 0.909 | Odoribacter splanchnicus 1.03 | [2] 0.999 | Parabacteroides merdae 0.998

O=C(O)CNC(=O)c1cnccc1C(F)(F)F
inactive: Coprococcus comes 0.96 | Escherichia coli ED1a 1.03 | Escherichia coli IAI1 1.02 | Eubacterium rectale 1.01 | [1] 1.14 | Lactobacillus gasseri 0.903 | Lactobacillus paracasei 1.11 | Odoribacter splanchnicus 1.02 | [2] 1.03 | Parabacteroides merdae 0.992

Nc1ccc(S(=O)(=O)Nc2cnc3ccccc3n2)cc1
inactive: Coprococcus comes 0.996 | Escherichia coli ED1a 1 | Escherichia coli IAI1 0.975 | Eubacterium rectale 0.983 | [1] 0.936 | Lactobacillus gasseri 1.03 | Lactobacillus paracasei 0.887 | Odoribacter splanchnicus 1.01 | [2] 1.01 | Parabacteroides merdae 0.97

Oc1ccccc1O
inactive: Coprococcus comes 0.993 | Escherichia coli ED1a 0.994 | Escherichia coli IAI1 1.01 | Eubacterium rectale 1 | [1] 1.01 | Lactobacillus gasseri 1 | Lactobacillus paracasei 0.995 | Odoribacter splanchnicus 1.08 | [2] 1.02 | Parabacteroides merdae 1

CC(C)CCCCCCc1ccc(O)cc1
inactive: Coprococcus comes 1.01 | Escherichia coli ED1a 1.02 | Escherichia coli IAI1 1.01 | Eubacterium rectale 0.879 | [1] 1.16 | Lactobacillus gasseri 0.948 | Lactobacillus paracasei 1.03 | Odoribacter splanchnicus 1.05 | [2] 1.02 | Parabacteroides merdae 0.968

CP(=O)(O)CCC(=O)O
inactive: Coprococcus comes 0.993 | Escherichia coli ED1a 0.973 | Escherichia coli IAI1 0.999 | Eubacterium rectale 0.804 | [1] 0.999 | Lactobacillus gasseri 1.14 | Lactobacillus paracasei 0.999 | Odoribacter splanchnicus 1.04 | [2] 0.974 | Parabacteroides merdae 0.993

Oc1ccc2ccccc2c1N=Nc1ccccc1
inactive: Coprococcus comes 0.858 | Escherichia coli ED1a 1.01 | Escherichia coli IAI1 1.01 | Eubacterium rectale 0.983 | [1] 1 | Lactobacillus gasseri 0.973 | Odoribacter splanchnicus 1.04 | [2] 0.905 | Parabacteroides merdae 1.05
active: Lactobacillus paracasei 0.733

CCOC(=O)C(C)N(C(=O)c1ccccc1)c1ccc(Cl)c(Cl)c1 (stereo not given)
inactive: Coprococcus comes 0.971 | Escherichia coli ED1a 1.03 | Escherichia coli IAI1 0.991 | Eubacterium rectale 1.04 | [1] 1.02 | Lactobacillus gasseri 0.935 | Lactobacillus paracasei 1.03 | Odoribacter splanchnicus 0.985 | Parabacteroides merdae 0.939
active: [2] 0.733

Cc1cccc(C)c1N(C(=O)CCl)C1CCOC1=O (stereo not given)
inactive: Coprococcus comes 0.889 | Escherichia coli ED1a 0.963 | Escherichia coli IAI1 1.01 | Eubacterium rectale 1.09 | [1] 1.02 | Lactobacillus gasseri 0.953 | Lactobacillus paracasei 1.01 | Odoribacter splanchnicus 0.408 | [2] 0.99 | Parabacteroides merdae 0.981

CC(C)OC(=O)N[C@H](C(=O)N[C@H](C)c1nc2ccc(F)cc2s1)C(C)C
inactive: Coprococcus comes 1.06 | Escherichia coli ED1a 0.989 | Escherichia coli IAI1 1 | Eubacterium rectale 1.13 | [1] 1.16 | Lactobacillus gasseri 0.859 | Lactobacillus paracasei 1.03 | Odoribacter splanchnicus 1.02 | [2] 0.847 | Parabacteroides merdae 1

CC(C)N(C(=O)C(=O)O)c1ccc(F)cc1
inactive: Coprococcus comes 0.985 | Escherichia coli ED1a 1.03 | Escherichia coli IAI1 1.02 | Eubacterium rectale 1.05 | [1] 1.18 | Lactobacillus gasseri 1.05 | Lactobacillus paracasei 1 | Odoribacter splanchnicus 1.04 | [2] 1 | Parabacteroides merdae 1.01

Cc1cccc(C)c1N(CC(=O)O)C(=O)CS(=O)(=O)[O-].[Na+]
inactive: Coprococcus comes 0.996 | Escherichia coli ED1a 0.973 | Escherichia coli IAI1 0.946 | Eubacterium rectale 0.847 | [1] 0.941 | Lactobacillus gasseri 0.987 | Lactobacillus paracasei 0.928 | Odoribacter splanchnicus 1.01 | [2] 0.965 | Parabacteroides merdae 0.997

COc1cc(OC)nc(NC(=O)NS(=O)(=O)N(C)S(C)(=O)=O)n1
inactive: Coprococcus comes 1 | Escherichia coli ED1a 1.02 | Escherichia coli IAI1 1.01 | Eubacterium rectale 1.04 | [1] 1.01 | Lactobacillus gasseri 1.06 | Lactobacillus paracasei 1.04 | Odoribacter splanchnicus 1.06 | [2] 1.01 | Parabacteroides merdae 0.983

CCSC(=O)COc1ccc(Cl)cc1C
inactive: Coprococcus comes 0.981 | Escherichia coli ED1a 0.973 | Escherichia coli IAI1 0.986 | Eubacterium rectale 1.03 | [1] 1 | Lactobacillus gasseri 0.874 | Lactobacillus paracasei 1.08 | Odoribacter splanchnicus 0.901 | [2] 1.05 | Parabacteroides merdae 0.992

C/C=C/C=C/CCCCCCCO
inactive: Coprococcus comes 0.995 | Escherichia coli ED1a 1.01 | Escherichia coli IAI1 0.983 | Eubacterium rectale 1.03 | [1] 1.08 | Lactobacillus gasseri 0.96 | Lactobacillus paracasei 0.984 | Odoribacter splanchnicus 1.03 | [2] 0.967 | Parabacteroides merdae 0.982

CNc1nc(NC(C)C)nc(SC)n1
inactive: Coprococcus comes 0.962 | Escherichia coli ED1a 1 | Escherichia coli IAI1 0.988 | Eubacterium rectale 0.879 | [1] 0.922 | Lactobacillus gasseri 1.18 | Lactobacillus paracasei 1.05 | Odoribacter splanchnicus 0.984 | [2] 0.985 | Parabacteroides merdae 0.993

CCCCCCCCCCCC[N+](C)(C)Cc1ccc(CC)cc1.[Cl-]
inactive: Escherichia coli ED1a 0.981 | Escherichia coli IAI1 0.945 | Eubacterium rectale 0.863 | [1] 0.902 | Lactobacillus paracasei 0.708 | Odoribacter splanchnicus 0.973
active: Coprococcus comes 0.374 | Lactobacillus gasseri 0.651 | [2] 0.671 | Parabacteroides merdae 0.708

CCCOC(=O)c1ccc(O)cc1
inactive: Coprococcus comes 1 | Escherichia coli ED1a 0.986 | Escherichia coli IAI1 0.971 | Eubacterium rectale 0.951 | [1] 0.985 | Lactobacillus gasseri 1.06 | Lactobacillus paracasei 1.01 | Odoribacter splanchnicus 0.945 | [2] 1.01 | Parabacteroides merdae 0.988

Cc1cc(C)c(C2=C(O)C3(CCCC3)OC2=O)c(C)c1
active: Odoribacter splanchnicus 0.563 | [2] 0.622
inactive: Coprococcus comes 0.981 | Escherichia coli ED1a 0.997 | Escherichia coli IAI1 1.01 | Eubacterium rectale 0.996 | [1] 0.947 | Lactobacillus gasseri 1.09 | Lactobacillus paracasei 1.02 | Parabacteroides merdae 1

CCNc1nc(NC(C)(C)C)[nH]c(=O)n1
inactive: Coprococcus comes 0.988 | Escherichia coli ED1a 1.02 | Escherichia coli IAI1 0.987 | Eubacterium rectale 1.03 | [1] 0.99 | Lactobacillus gasseri 0.899 | Lactobacillus paracasei 1.04 | Odoribacter splanchnicus 0.948 | [2] 1.01 | Parabacteroides merdae 0.994

O=C(O)COc1ccc(Cl)cc1CO
inactive: Coprococcus comes 0.999 | Escherichia coli ED1a 0.964 | Escherichia coli IAI1 1.01 | Eubacterium rectale 1.05 | [1] 0.931 | Lactobacillus gasseri 0.852 | Lactobacillus paracasei 0.993 | Odoribacter splanchnicus 0.96 | [2] 0.91 | Parabacteroides merdae 0.978

O=C(NC(=O)c1c(F)cccc1F)Nc1cc(C(F)(F)F)cc(C(F)(F)F)c1Cl
inactive: Coprococcus comes 0.932 | Escherichia coli ED1a 0.949 | Escherichia coli IAI1 0.971 | Eubacterium rectale 0.941 | [1] 0.989 | Lactobacillus gasseri 1.33 | Lactobacillus paracasei 0.861 | Odoribacter splanchnicus 0.936 | [2] 0.948 | Parabacteroides merdae 0.951

CCCCCCCC(=O)Oc1c(Br)cc(C#N)cc1Br
inactive: Coprococcus comes 1.01 | Escherichia coli ED1a 0.973 | Escherichia coli IAI1 0.924 | Eubacterium rectale 1.15 | [1] 0.966 | Lactobacillus gasseri 0.987 | Lactobacillus paracasei 0.863 | Odoribacter splanchnicus 1.12 | [2] 0.975 | Parabacteroides merdae 0.922

CCc1cccc(C)c1N(COC(C)C)C(=O)CCl
inactive: Coprococcus comes 1.03 | Escherichia coli ED1a 1.05 | Escherichia coli IAI1 1.01 | Eubacterium rectale 1.04 | [1] 0.961 | Lactobacillus gasseri 0.99 | Lactobacillus paracasei 1.07 | Odoribacter splanchnicus 1.1 | [2] 1.04 | Parabacteroides merdae 0.982

CC(C)(c1cc(Br)c(O)c(Br)c1)c1cc(Br)c(O)c(Br)c1
inactive: Escherichia coli ED1a 1.04 | Escherichia coli IAI1 0.997
active: Coprococcus comes 0.41 | Eubacterium rectale 0.0259 | [1] 0.465 | Lactobacillus gasseri 0.136 | Lactobacillus paracasei 0.0653 | Odoribacter splanchnicus 0.0465 | [2] 0.0802 | Parabacteroides merdae 0.151

COc1cc(Cl)ccc1Oc1ccc(Cl)cc1Cl
inactive: Coprococcus comes 0.938 | Escherichia coli ED1a 0.996 | Escherichia coli IAI1 1 | Eubacterium rectale 0.99 | [1] 0.851 | Lactobacillus gasseri 1 | Lactobacillus paracasei 1.16 | Odoribacter splanchnicus 0.947 | [2] 0.988 | Parabacteroides merdae 0.929

CN(C)c1ccc(N=NS(=O)(=O)[O-])cc1.[Na+]
inactive: Coprococcus comes 1.03 | Escherichia coli ED1a 1.02 | Escherichia coli IAI1 1.03 | Eubacterium rectale 0.973 | [1] 1.01 | Lactobacillus gasseri 0.967 | Lactobacillus paracasei 1.02 | Odoribacter splanchnicus 1.03 | [2] 1.04 | Parabacteroides merdae 0.996
